Sampled rows, rich in hits. Any-hit rate of the full collection: about 2.1%.
MazEF act = activators of E. coli MazEF toxin-antitoxin RNase, primary screen, biochemical, fluorescence, uHTS; Endoribonuclease toxin MazF (Escherichia coli (strain K12)), P0AE70; FAM/BHQ RNA-DNA oligo cleavage fluorescence, 5 h; activation, % at 20 µM; 350,000 tested, 0.32% active; AID 504720, 2011; in the data active = activation above about 50%
PrP 5UTR inh = inhibition of PrP 5' UTR reporter expression; cell-based PrP 5' UTR mRNA reporter, plate reader; inhibition, % (no concentration beside the values); 340,000 tested, 0.35% active; AID 488862, 2010; in the data active = inhibition above about 52%
PfHsp40 rescue = rescue of yeast from PfHsp40 toxicity, primary screen, S. cerevisiae, ATP luminescence; S. cerevisiae expressing PfHsp40, growth rescue; 340,000 tested, 0.68% active; growth rescue, % at 12.5 µM; in the data active = growth rescue above about 28%, passing the limit was not always enough;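 note: yeast W303a lacking pdr1 and pdr3 grown in galactose medium; growth measured after three days at 30 °C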
PrPC surface inh = inhibitors of human cell surface prion protein PrPC, primary screen, cell-based, TR-FRET. inhibition, % at 13.8 µM. Major prion protein (Homo sapiens), P04156. TR-FRET read-out. AID 720596, 2013. 370,000 tested, 0.43% active; in the data active = inhibition above about 24%
BJeLR lethal = MLPCN primary cell-based screen for lethality selective to Ras in HRASV12 cells. BJeLR (HRASV12) viability, CellTiter-Glo ATP luminescence, 48 h. inhibition, % (test concentration not listed). 300,000 tested, 0.17% active. AID 1554, 2009; in the data active = inhibition above about 50%
VHR inh abs = VHR1 phosphatase inhibitors, primary screen, biochemical, absorbance, uHTS | Dual specificity protein phosphatase 3 (Homo sapiens), P51452 | recombinant VHR phosphatase, pNPP absorbance | 290,000 tested, 0.52% active | inhibition, % at 13.3 µM; in the data active = inhibition above about 50%
PrPC confirm = confirmation of inhibitors of cell surface human prion protein, confirmation, cell-based, TR-FRET | 1,500 tested, 65% active | AID 743200, 2013 | inhibition, % at 13.8 µM | cell surface PrPC level | shares compounds with PrPC surface inh; in the data active = inhibition above about 25%
LD9 cytotox = cytotoxicity in LD9 cells, cytotoxicity control for cell surface PrPc inhibitor project, cell-based, luminescence, high throughput. shares compounds with PrPC surface inh. inhibition, % at 13.8 µM. AID 743201, 2013. 1,500 tested, 29% active. luminescence viability; in the data active = inhibition above about 9.5%
Each line names hits and unclear results; the compound was inactive in the other large screens (follow-up assays come after a bar, where shown).

CCCCNC(=O)CSc1nc(CCC)nc2ccccc12	PrPC surface inh 46.0 | PrPC confirm 59.1 | LD9 cytotox inactive
CCOc1ccc2nc(COC(=O)c3cccc([N+](=O)[O-])c3)c(C(C)=O)[n+]([O-])c2c1	none (no result: PrP 5UTR inh, PfHsp40 rescue)
O=C(COC(=O)c1ccccc1Cl)NCc1cccs1	none (no result: PrP 5UTR inh, PfHsp40 rescue, BJeLR lethal, VHR inh abs)
C[C@H](O)[C@@H]1CN2CCc3c([nH]c4ccc(-c5ccc6c(c5)OCO6)cc34)[C@@H]2C[C@@H]1N(C)C(=O)NC1CCCCC1	none (no result: PrP 5UTR inh, PfHsp40 rescue, BJeLR lethal, VHR inh abs)
COC(=O)CSc1nc(COc2ccccc2)nc2ccccc12	PrPC surface inh 49.0 | PrPC confirm 65.9 | LD9 cytotox inactive
Cc1cc(C)c(S(=O)(=O)N2C[C@H]3CON(C)[C@H]3C[C@H]2c2ccc(-n3ccnc3)cc2)c(C)c1	none (no result: MazEF act, PrP 5UTR inh, PfHsp40 rescue, BJeLR lethal, VHR inh abs)
CCNC(=S)N/N=C/c1c(C)nn(-c2cccc(Cl)c2)c1Cl	none
CCCNC(=O)c1cc(Cl)c(NC(=O)C2=C(C)OCCS2)cc1OC	PrPC surface inh 26.2, VHR inh abs 56.9 | PrPC confirm 31.9 | LD9 cytotox inactive
CCCCC(=O)NC(c1ccccc1Cl)c1ccc2cccnc2c1O (configuration not stated)	PrPC surface inh 38.6 | PrPC confirm 31.6 | LD9 cytotox 30.2
CCCc1c(-c2ccc(F)cc2F)ncn1Cc1ccccc1OC	PrPC surface inh 25.4 (no result: MazEF act, PrP 5UTR inh, PfHsp40 rescue, BJeLR lethal, VHR inh abs) | PrPC confirm inactive | LD9 cytotox inactive
Cc1cccc(/C=C(\c2nc3ccccc3[nH]2)S(=O)(=O)c2ccccc2)c1	PrPC surface inh 25.0 | PrPC confirm inactive | LD9 cytotox 21.8
O=c1[nH]c(=O)n(Cc2ccco2)c2c1C(C(F)(F)F)(C(F)(F)F)N=C(Cc1ccccc1)N2	PrPC surface inh 56.4 | PrPC confirm 46.6 | LD9 cytotox inactive
O=[N+]([O-])c1ccc(N2CCN(CC3CCCCC3)CC2)cc1	PrPC surface inh 50.7 | PrPC confirm inactive | LD9 cytotox inactive
Cc1cc(NC(=O)COc2ccc3ccccc3c2Br)no1	PrPC surface inh 80.5 (no result: BJeLR lethal, VHR inh abs) | PrPC confirm 101.0 | LD9 cytotox inactive
CCCC(=O)NC(c1ccc(OC)cc1)c1ccc2cccnc2c1O (configuration not stated)	PrPC surface inh 27.2 | PrPC confirm 26.0 | LD9 cytotox 31.7
CC1CN(c2ccc(Cl)cc2)c2nc3c(c(=O)[nH]c(=O)n3C)n2C1 (configuration not stated)	PrPC surface inh 37.7 | PrPC confirm inactive | LD9 cytotox inactive
O=C(Nc1nnc(CC(c2ccccc2)c2ccccc2)s1)c1ccco1	PrPC surface inh 40.4 | PrPC confirm 42.1 | LD9 cytotox inactive
CC1(C)CC(=O)C=C(c2ccc(-c3ccc(S(C)(=O)=O)cc3)cc2)C1=O	none (no result: PrP 5UTR inh, PfHsp40 rescue, BJeLR lethal, VHR inh abs)
CCCCC(=O)NC(c1ccccc1)c1ccc2cccnc2c1O (configuration not stated)	PrPC surface inh 29.1 | PrPC confirm 26.9 | LD9 cytotox 19.2
O=C1[C@@H](C2CC2)[C@@H]2c3ccccc3C=NN2[C@@H]2c3ccccc3C=NN12	none (no result: MazEF act, PrP 5UTR inh, PfHsp40 rescue, BJeLR lethal, VHR inh abs)
Cc1cc(C)n(-c2cc(C(C)(C)C)nc3c(-c4ccccc4)cnn23)n1	none
CCOC(=O)C1CCN(C(=O)C(=O)c2cn(CC(=O)N3CCCCCC3)c3ccccc23)CC1	PrPC surface inh 26.2 | PrPC confirm inactive | LD9 cytotox inactive
COc1ccccc1N1CCN(C(=O)CSc2ncnc3scc(-c4ccccc4)c23)CC1	none
CCN(CCNCC(O)COc1ccccc1C(C)C)c1cccc(C)c1 (configuration not stated)	none (no result: PrP 5UTR inh)
S=c1nc[nH]c2c1[nH]c1ccccc12	PrPC surface inh 135.3 | PrPC confirm 141.8 | LD9 cytotox inactive
O=C(NNc1ccccc1Br)C(O)(c1cccc(C(F)(F)F)c1)c1cccc(C(F)(F)F)c1	PrPC surface inh 30.1 | PrPC confirm inactive | LD9 cytotox inactive
CC1(Oc2cccc(F)c2)CCN(Cc2ccc(-c3ccccc3)o2)C1 (configuration not stated)	none (no result: MazEF act, PrP 5UTR inh, PfHsp40 rescue, BJeLR lethal, VHR inh abs)
COC(=O)C1=C(c2ccc(OC(F)(F)F)cc2)C[C@@H]2CC[C@H]1N2C(=O)N1CCCC1	none (no result: BJeLR lethal, VHR inh abs)
Cc1ccc2c(c1)N(CC(=O)NC1CCCCC1)C(=O)c1cccnc1O2	none
O=C(CNC(=O)c1cncc(Br)c1)Nc1ccc(F)c(F)c1F	none
CCN1/C(=C/c2ccc3cccc(C)c3[n+]2CC)Sc2ccccc21	MazEF act 73.2, PrPC surface inh 28.1 | PrPC confirm 35.5 | LD9 cytotox 53.9
Nc1cnccc1Oc1cccc(C(F)(F)F)c1	none (no result: VHR inh abs)
O=C(COC(=O)c1c(F)cccc1F)NCCNC(=O)COC(=O)c1c(F)cccc1F	none
Cc1nn(Cc2c(Cl)cccc2Cl)c(C)c1NC(=O)CCCn1nc(C)c([N+](=O)[O-])c1C	none
Cc1ccc(S(=O)(=O)N2CCCCC2)cc1NC(=O)Cn1cc(C(F)(F)F)ccc1=O	none (no result: BJeLR lethal, VHR inh abs)
Cc1noc2ncnc(SCc3ccc(C(F)(F)F)cc3)c12	PfHsp40 rescue inconclusive
CSc1cccc(NS(=O)(=O)c2ccc3c(c2)CCN3C(C)=O)c1	PrPC surface inh 25.3 | PrPC confirm inactive | LD9 cytotox 14.6
Cc1ccccc1NC(=O)CNC(=O)c1ccc(C(F)(F)F)cc1	none
CNc1ncc(C(=O)c2ccc(Cl)cc2)s1	PrPC surface inh 62.0 | PrPC confirm 77.8 | LD9 cytotox inactive
O=C(CSc1ccc2ccccc2c1Br)Nc1cccc(S(=O)(=O)NC2=NCCCCC2)c1	PrPC surface inh 39.3 | PrPC confirm 47.6 | LD9 cytotox inactive
Brc1ccccc1/C=N/Nc1ccc2ccccc2n1	none
S=c1nc[nH]c2c1[nH]c1ccc(Cl)cc12	PrPC surface inh 42.6 | PrPC confirm 131.5 | LD9 cytotox inactive
Cc1cccc(C(O)c2ncc(-c3ccc(C(F)(F)F)cc3)[nH]2)c1C (configuration not stated)	PrPC surface inh 25.6 (no result: MazEF act, PrP 5UTR inh, PfHsp40 rescue, BJeLR lethal, VHR inh abs) | PrPC confirm inactive | LD9 cytotox inactive
COC(=O)NNC(=O)COc1ccc2ccccc2c1Br	PrPC surface inh 34.4 | PrPC confirm 49.1 | LD9 cytotox inactive
O=C(NCCc1c[nH]c2ccccc12)C1CCN(S(=O)(=O)c2ccc(F)cc2)CC1	none
CC(=O)N(Cc1cc(=O)[nH]c2ccccc12)c1cccc(C)c1	PrPC surface inh 24.5 | PrPC confirm 30.2 | LD9 cytotox inactive
Cc1nc(Nc2ncc(C(=O)Nc3c(C)cccc3Cl)s2)cc(N2CCN(CCO)CC2)n1	PrPC surface inh 24.7 (no result: MazEF act, PrP 5UTR inh, PfHsp40 rescue, BJeLR lethal, VHR inh abs) | PrPC confirm inactive | LD9 cytotox inactive
CCc1cc2ccccc2nc1SCC(=O)Nc1cc(OC)c(OC)cc1C(=O)O	PrPC surface inh 39.6 | PrPC confirm inactive | LD9 cytotox inactive
O=C(CSc1ncnc2c1oc1ccccc12)c1cccs1	none
COc1ccc(C(=O)C2CCCN(C(=O)Cn3nc(C)cc3C)C2)cc1F (configuration not stated)	none
Cc1ccccc1NC(=O)Nc1ccc(C(F)(F)F)cc1	PrPC surface inh 30.0 | PrPC confirm inactive | LD9 cytotox inactive
